PubChem BioAssay (Tox21)
Results filed as inconclusive are left out. Activity calls are given as the source filed them. Unless noted, the call rests on the fitted dose curve; in most records, active means well fitted curve in the direction sought with a large enough effect in the repeat runs; inconclusive means weak or mixed curves; inactive means no such curve, though single readings can be large; an effect the other way counts as inactive or inconclusive.

Columns and labels:
[1] = qHTS assay for small molecule agonists of the p53 signaling pathway (AID 651631; calls by dose curve; further: nearly all actives have a fitted effect of over 15% in size)
How it was run: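 HCT-116 p53RE-bla reporter line, 16 h compound treatment at 37 °C, then fluorescence after 2 h with B/G FRET substrate.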

[2] = qHTS assay for small molecule agonists of the p53 signaling pathway - cell viability (AID 651633; calls by dose curve; further: nearly all actives have a fitted effect of over 30% in size; further: potency means the concentration at half of the fitted maximal effect)
How it was run: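 p53RE-bla cells were treated with compound for 16 hours at 37 C. Cytotoxicity was then measured as CellTiter-Glo luminescence after 30 min at room temperature.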

[3] = qHTS assay for small molecules that induce genotoxicity in human embryonic kidney cells expressing luciferase-tagged ATAD5 - cell viability (AID 651634; calls by dose curve; further: nearly all actives have a fitted effect of over 25% in size; further: potency means the concentration at half of the fitted maximal effect)
How it was run: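 15.5 hr compound or vehicle exposure of HEK293T cells expressing luciferase-tagged ATAD5 at 37C; live-cell protease activity is read by fluorescence after 30 min of CellTiter-Fluor.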

[4] = qHTS assay to test for compound auto fluorescence at 590 nm (red) in HepG2 cells (AID 720674)
How it was run: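 Seeding: 2,000 HepG2 cells/well, MEM/10% FBS, overnight 37 C. Dosing: compound vs DMSO. Incubation: 1 hr, 37 C, 5% CO2. Read: fluorescence 540 ex/590 em, Rose Bengal sodium as red reference.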

[5] = qHTS assay to test for compound auto fluorescence at 535 nm (green) in HepG2 cells (AID 720675)
[6] = qHTS assay to test for compound auto fluorescence at 460 nm (blue) in HEK293 cells (AID 720678)
How it was run: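 HEK293 cells (2,000/well, medium with 10% dialyzed FBS) attached 4-5 hr, then exposed to compound overnight at 37C, 5% CO2. Blue fluorescence read at 405/460 nm, with triamterene as reference fluorophore.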

[7] = qHTS assay to test for compound auto fluorescence at 590 nm (red) in HEK293 cells (AID 720679)
How it was run: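 HEK293 cells (2,000/well, 10% dialyzed FBS) attached 4-5 hr, then dosed with compound or DMSO and incubated overnight at 37C, 5% CO2. Red fluorescence read at 540/590 nm, Rose Bengal sodium as reference fluorophore.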

[8] = qHTS assay to test for compound auto fluorescence at 535 nm (green) in HEK293 cells (AID 720680)
[9] = qHTS assay to test for compound auto fluorescence at 460 nm (blue) in HEK293 cell free culture (AID 720681)
How it was run: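 Compounds were added to cell-free DMEM with 10% FBS and fluorescence read directly. The blue channel used 405 nm excitation and 460 nm emission, with triamterene as the reference fluorophore.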

[10] = qHTS assay to test for compound auto fluorescence at 535 nm (green) in HEK293 cell free culture (AID 720682)
How it was run: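 Steps: dispense DMEM/10% FBS into empty wells; pin in compound or DMSO; measure fluorescence at 485/535 nm. Values are fluorescein equivalents.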

[11] = qHTS assay to test for compound auto fluorescence at 590 nm (red) in HEK293 cell free culture (AID 720683)
How it was run: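 Cell-free wells of DMEM with 10% FBS received compound, and intrinsic fluorescence was read at excitation/emission 540/590 nm. Values expressed as equivalence to Rose Bengal sodium.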

[12] = qHTS assay to test for compound auto fluorescence at 590 nm (red) in HepG2 cell free culture (AID 720684)
How it was run: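 Rose Bengal sodium served as the reference for red signal. Test compounds were dispensed into serum-containing MEM (10% FBS) without cells, and plates were read at 540/590 nm.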

[13] = qHTS assay to test for compound auto fluorescence at 460 nm (blue) in HepG2 cell free culture (AID 720685)
How it was run: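 Cell-free plates of MEM plus 10% FBS received 23 nL compound or DMSO vehicle; blue-channel (405/460 nm) intensity scored against triamterene as reference fluorophore.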

[14] = qHTS assay to test for compound auto fluorescence at 535 nm (green) in HepG2 cell free culture (AID 720686)
[15] = qHTS assay to test for compound auto fluorescence at 460 nm (blue) in HepG2 cells (AID 720687)
How it was run: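 HepG2 cells in MEM with 10% FBS, attached overnight at 37 C, were exposed to compound or DMSO for 1 hr at 37 C, 5% CO2. Blue fluorescence was read at 405/460 nm, with triamterene as reference fluorophore.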

[16] = qHTS assay for small molecules that induce genotoxicity in human embryonic kidney cells expressing luciferase-tagged ATAD5 (AID 651632); further: nearly all actives have a fitted effect of over 15% in size; further: potency means the concentration at half of the fitted maximal effect
How it was run: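 Concentration-response screen for ATAD5 upregulation in HEK293T luciferase reporter cells; 16 hr treatment at 37C, then luminescence after 30 min with Amplite at room temperature.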

[17] = qHTS assay for small molecule disruptors of the mitochondrial membrane potential - cell viability (AID 720634; calls by dose curve;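 further: human HepG2 liver cancer cells; nearly all actives have a fitted effect of over 20% in size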)
How it was run: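 In this qHTS format, HepG2 cells plated overnight were pinned with compound, incubated 1 hr, and assayed for ATP luminescence with CellTiter-Glo after m-MPI dye addition.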

[18] = target: Glucocorticoid receptor (Homo sapiens) (UniProt P04150); experiment: qHTS assay to identify small molecule antagonists of the glucocorticoid receptor (GR) signaling pathway (AID 720692; active means well fitted inhibition curve with a large enough effect in the signal ratio in the repeat runs, not every such curve was filed as active; the % refers to the signal ratio)
How it was run: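 Tox21 10K library screened in concentration-response for blockade of dexamethasone (5 nM final)-induced GRE-bla reporter activity in HeLa cells; 18 h treatment, fluorescence read.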

[19] = qHTS assay for small molecule disruptors of the mitochondrial membrane potential (AID 720635); further: potency means the concentration at half of the fitted maximal effect
How it was run: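 HepG2 cells exposed to compound 1 hr at 37C, then Mito-MPS dye 30 min. Ratio read of aggregate (540/590 nm) versus monomer (490/535 nm) fluorescence.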

[20] = target: Glucocorticoid receptor (Homo sapiens) (UniProt P04150); experiment: qHTS assay to identify small molecule agonists of the glucocorticoid receptor (GR) signaling pathway (AID 720691; active means well fitted activation curve with a large enough effect in the signal ratio in the repeat runs, not every such curve was filed as active; the % refers to the signal ratio); settings: GR-bla HeLa, beta-lactamase reporter ratio, 18 h; activation: at 62.4 µM (top of the series) unless noted
How it was run: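 Measures GR pathway activation through a GRE-beta-lactamase reporter stably integrated in HeLa cells, with 18 h compound treatment at 37 C and fluorescence detection using a FRET substrate.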
On the % scale 0 is the no-effect control and ±100 the full control effect.

Chain of Glucocorticoid receptor (Homo sapiens) (P04150 whole entry, looked up): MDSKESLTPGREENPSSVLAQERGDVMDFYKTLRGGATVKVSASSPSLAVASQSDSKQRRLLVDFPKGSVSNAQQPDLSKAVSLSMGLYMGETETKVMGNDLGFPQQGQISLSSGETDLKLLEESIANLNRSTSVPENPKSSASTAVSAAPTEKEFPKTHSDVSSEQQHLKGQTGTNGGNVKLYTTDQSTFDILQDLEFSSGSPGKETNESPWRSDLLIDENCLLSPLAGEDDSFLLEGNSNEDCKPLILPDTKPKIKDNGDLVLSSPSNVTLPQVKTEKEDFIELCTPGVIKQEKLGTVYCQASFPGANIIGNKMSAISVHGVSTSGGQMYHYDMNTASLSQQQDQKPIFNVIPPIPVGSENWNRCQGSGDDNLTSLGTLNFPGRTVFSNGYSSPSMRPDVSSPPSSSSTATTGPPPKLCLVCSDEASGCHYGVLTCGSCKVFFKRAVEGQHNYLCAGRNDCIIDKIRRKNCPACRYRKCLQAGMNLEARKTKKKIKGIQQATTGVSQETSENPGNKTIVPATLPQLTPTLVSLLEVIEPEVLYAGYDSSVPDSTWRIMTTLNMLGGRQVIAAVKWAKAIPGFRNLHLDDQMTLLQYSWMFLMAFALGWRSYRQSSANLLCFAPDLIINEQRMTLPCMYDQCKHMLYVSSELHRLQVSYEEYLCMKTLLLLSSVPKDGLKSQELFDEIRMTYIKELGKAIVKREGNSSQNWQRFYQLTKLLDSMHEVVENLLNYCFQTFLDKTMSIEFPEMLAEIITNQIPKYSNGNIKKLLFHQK

CCCCC1=NC2(CCCC2)C(=O)N1Cc1ccc(-c2ccccc2-c2nn[nH]n2)cc1
inactive: Potency [1] | Potency [2] | Potency [3] | Potency [4] | Potency [5] | outcome [6] | Potency [7] | outcome [8] | outcome [9] | outcome [10] | Potency [11] | Potency [12] | outcome [13] | Potency [14] | outcome [15]

CN(C)CCN(Cc1ccccc1)c1ccccn1
inactive: Potency [16] | Potency [2] | Potency [3] | Potency [17] | Potency [4] | Potency [7] | outcome [8] | outcome [9] | outcome [10] | Potency [11] | Potency [12] | outcome [13] | Potency [14] | outcome [15] | Potency [18]

C=C1C(=C/C=C2\CCC[C@]3(C)[C@@H]([C@H](C)/C=C/[C@@H](O)C4CC4)CC[C@@H]23)C[C@@H](O)C[C@@H]1O
inactive: Potency [16] | Potency [17] | Potency [4] | Potency [5] | outcome [6] | Potency [7] | outcome [8] | outcome [9] | outcome [10] | Potency [11] | Potency [12] | Potency [14] | outcome [15] | Potency [20]
active: Potency [2] 26.6 µM | Potency [19] 22.1 µM

CCc1cc(C2=C(C(=O)O)N(c3ccccc3C(F)(F)F)S(=O)(=O)c3ccccc32)cc2c1OCO2
active: Potency [19] 48 µM
inactive: Potency [16] | Potency [2] | Potency [5] | outcome [6] | Potency [7] | outcome [8] | outcome [9] | outcome [10] | Potency [11] | Potency [12] | outcome [13] | Potency [14] | outcome [15] | Potency [20]

Nc1ccc(N)c2c1C(=O)c1ccccc1C2=O
inactive: Potency [16] | Potency [2] | Potency [4] | outcome [6] | Potency [7] | outcome [9] | outcome [10] | Potency [11] | Potency [12] | outcome [13] | outcome [15] | Potency [20]
active: Potency [3] 27.3 µM

C=C(C)C(=O)OCCO
inactive: Potency [16] | Potency [2] | Potency [3] | Potency [17] | Potency [5] | outcome [6] | Potency [7] | outcome [8] | outcome [9] | outcome [10] | Potency [11] | Potency [12] | outcome [15] | Potency [20]

CN1CCC(=C2c3ccccc3Sc3ccccc32)CC1
active: Potency [2] 29.8 µM | Potency [3] 26.6 µM
inactive: Potency [16] | Potency [17] | Potency [4] | Potency [5] | Potency [7] | outcome [8] | outcome [9] | outcome [10] | Potency [11] | Potency [12] | outcome [13] | Potency [14] | outcome [15]

CCN(CC)CCOC(=O)C(Cc1cccc2ccccc12)CC1CCCO1 (stereo unspecified)
inactive: Potency [16] | Potency [2] | Potency [3] | Potency [17] | fluorescence, relative to Rose Bengal [4] -0.202% [at 18.6 µM] | fluorescence, % of triamterene [6] 0.0425% [at 18.6 µM] | fluorescence, % of fluorescent control [7] 0.195% [at 18.6 µM] | fluorescence, % of fluorescein [8] 0.0124% [at 18.6 µM] | fluorescence, % of fluorescent control [9] 0.0375% [at 18.6 µM] | activity change [10] -0.0273% [at 18.6 µM] | fluorescence, % of fluorescent control [11] 0.0006% [at 18.6 µM] | fluorescence, % of Rose Bengal [12] 0.633% [at 18.6 µM] | fluorescence, % of fluorescent control [13] -0.0194% [at 18.6 µM] | fluorescence, % of fluorescein control [14] 0.0151% [at 18.6 µM] | fluorescence, % of fluorescent control [15] -0.147% [at 18.6 µM]

Cc1cccc(C)c1NC(=O)CN(CC(=O)O)CC(=O)O
inactive: Potency [16] | Potency [2] | Potency [3] | Potency [19] | Potency [4] | Potency [5] | outcome [6] | Potency [7] | outcome [8] | outcome [9] | Potency [11] | Potency [12] | outcome [13] | Potency [14] | outcome [15] | Potency [20] | Potency [18]

CCCCCCCCCCCc1ccccc1
inactive: Potency [16] | Potency [2] | Potency [3] | Potency [17] | Potency [5] | Potency [7] | outcome [8] | outcome [9] | outcome [10] | Potency [11] | Potency [12] | outcome [13] | Potency [14] | outcome [15] | Potency [20]

OC(C#CCN1CCCC1)(c1ccccc1)c1ccccc1
inactive: Potency [16] | Potency [2] | Potency [3] | Potency [4] | Potency [7] | outcome [9] | outcome [10] | Potency [11] | Potency [12] | outcome [13] | Potency [14] | outcome [15] | Potency [20]

COc1ccc(C(=O)Nc2nc3ccccc3c(NCc3ccccc3)c2C#N)cc1
inactive: Potency [16] | Potency [2] | Potency [3] | Potency [4] | Potency [5] | outcome [6] | Potency [7] | outcome [8] | outcome [9] | outcome [10] | Potency [11] | Potency [12] | Potency [14] | outcome [15]
active: Potency [19] 5.45 µM

O=C(O)c1ccc(S(=O)(=O)O)cc1C(=O)O
inactive: Potency [16] | Potency [2] | Potency [3] | Potency [4] | Potency [5] | outcome [6] | Potency [7] | outcome [9] | outcome [10] | Potency [11] | Potency [12] | outcome [13] | Potency [14] | outcome [15]

CCOC(=O)COC(=O)c1cc(Oc2ccc(C(F)(F)F)cc2Cl)ccc1[N+](=O)[O-]
inactive: Potency [16] | Potency [2] | Potency [3] | Potency [4] | Potency [5] | Potency [7] | outcome [8] | outcome [9] | outcome [10] | Potency [11] | Potency [12] | outcome [13] | Potency [14] | outcome [15]

O=C(O)C1(C(=O)Nc2ccc(Cl)cc2Cl)CC1
inactive: Potency [2] | Potency [3] | Potency [5] | outcome [6] | Potency [7] | outcome [9] | Potency [11] | Potency [12] | Potency [14] | outcome [15]
active: Potency [16] 1.93 µM | Potency [19] 8.63 µM

CCO[Si](CCCCl)(OCC)OCC
inactive: Potency [16] | Potency [2] | Potency [3] | Potency [4] | Potency [7] | outcome [9] | Potency [11] | Potency [12] | Potency [14] | outcome [15] | Potency [20] | Potency [18]
active: Potency [19] 48.1 µM
